Source: PubChem BioAssay
AMA1 RON2 block – qHTS for Inhibitors of AMA1-RON; Towards Development of Antimalarial Drug Lead: Primary Screen. AlphaScreen AMA1-biotinylated RON2 peptide binding. Potency, µM (series often up to 58.2 µM), inactives show top-dose activity change, negative = inhibition, actives largely listed as inhibitors. 360,000 compounds, 0.2% hits. AID 720542, 2013;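 note: 0% = vehicle wells and -100% = peptide control; nearly all actives have a fitted effect of over 45% in size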
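AMA1 (3D7) with his tag at 25 nM final met compounds first, then biotinylated RON2 peptide at 25 nM; detection used donor plus acceptor beads, 10 µg/mL apiece, read by AlphaScreen after 30 min at room temperature.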
NS1 inh – qHTS Assay for Inhibitors of Influenza NS1 Protein Function; Potency, µM (series often up to 46.1 µM), for the others: at the highest dose activity, positive = more growth; 270,000 compounds, 0.4% hits; AID 2326, 2010; calls by dose curve; note: actives are rising curves; nearly all actives have a fitted effect of over 50% in size
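S. cerevisiae expressing influenza A NS1, grown in glucose, washed, then diluted 1:100 into pH 6.0 -URA galactose medium with 23 nl compound. Growth recovery read as OD600; NS1-free strain serves as control.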
Pf growth 48h – Primary qHTS for delayed death inhibitors of the malarial parasite plastid, 48 hour incubation | P. falciparum luciferase growth in erythrocytes, 48 h | 310,000 compounds, 5.9% hits | Potency, µM (highest dose often 28.7 µM), inactives show at the top dose activity change, negative = inhibition, most hits filed as inhibitors; note: % is set by controls: 0 for no effect and ±100 for the full control effect
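Compounds are pin-transferred into medium, infected erythrocytes (2% hematocrit, 0.1% parasitemia final) are added, and plates sit one parasite generation at 37 C in 5% CO2. Detection reagent is then added and luminescence measured.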
Sm TGR inh – qHTS Assay for the Inhibitors of Schistosoma Mansoni Peroxiredoxins | Schistosoma mansoni thioredoxin glutathione reductase (TGR), Q962Y6 | 360,000 compounds, 3% hits | purified TGR, DTNB reduction, TNB absorbance 405 nm | Potency, µM (series often up to 114 µM), for the others: top-dose activity change, negative = inhibition, usual class: inhibitors | AID 485364, 2010; note: % is set by controls: 0 for no effect and ±100 for the full control effect; nearly all actives have a fitted effect of over 60% in size
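Kinetic colorimetric format: TGR-catalysed, NADPH-driven DTNB reduction monitored via TNB absorbance. Enzyme dispensed at 20 nM; compound exposure 15 min at room temperature before reaction start.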
Pf growth 96h – Primary qHTS for delayed death inhibitors of the malarial parasite plastid, 96 hour incubation; P. falciparum luciferase reporter growth, 96 h; Potency, µM (top dose mostly 28.7 µM), inactives show at the top dose activity change, negative = inhibition, hits mostly inhibitors; 320,000 compounds, 6.9% hits; AID 504834, 2011; note: % is set by controls: 0 for no effect and ±100 for the full control effect
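Cell-based qHTS: luciferase-tagged P. falciparum in erythrocytes (2% hematocrit, 0.05% parasitemia final) incubated with compounds for 96 hours, 37 C, 5% CO2; luciferase detection reagent then added and luminescence measured.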
Numbers without * were called inactive; i = inactive; ? = inconclusive; / = no result given; [ ] = dose if it differs, or a comment. A selection: hits, their analogues and other compounds. The true share with any hit is near 11%. Unless noted, calls come from the whole dose curve; as a rule, active = well fitted curve in the direction sought with a large enough effect; inconclusive = small, poorly fitted or top-dose-only effect, or another doubt; inactive = no such curve, though single readings can be large; an effect the other way counts as inactive or inconclusive. Potency is the fitted concentration of half-maximal effect.

SMILES	AMA1 RON2 block	NS1 inh	Pf growth 48h	Sm TGR inh	Pf growth 96h
CCOc1ccc(CCNC(=O)c2ccc(=O)[nH]c2)cc1OCC	20%	7%	-3%	3%	3%
O=C(COC(=O)/C=C/c1ccco1)NC1CCCCC1	-5%[11.6 µM]	/	-18%	13µM*	-12%
NC(=O)Nc1ccc(Cl)cc1	5%	-4%	90%	12%	35%
Cc1ccc(C)n1-c1ccc2c(c1)COC2=O	/	21%	?	11µM*	30%
CSc1ccc(/C=C/c2cc(=O)c3ccccc3[nH]2)cc1	-5%	-12%	1.9µM*	-1%	-6%
Cc1[nH]c2ccccc2c1/C=N/Nc1ccccn1	/	-27%	0%	-14%	10µM*
CCN(CC)S(=O)(=O)c1ccc2c(c1)nc(SCC(=O)N1CCCCCC1)n2-c1ccc(OC)cc1	-9%	8%	13µM*	-6%	/
CCOC(=O)C(C)CC(C)C(=O)N1CCOCCN(C(=O)C(C)CC(C)C(=O)OCC)CCOCC1 (stereo not given)	23%	-2%	8.3µM*	13%	82%
CN(CC(=O)Nc1cccc(F)c1)C(=O)C1CCN(S(=O)(=O)c2ccc3c(c2)OCCO3)CC1	5%	/	9.3µM*	3%	4.1µM*
CCCCNc1nc2c(c(=O)n(Cc3ccccc3)c(=O)n2C)n1C	-1%	5%	?	8%	143%
CCCn1c2ccccc2c2cnn(CC(=O)NCCc3ccc(S(N)(=O)=O)cc3)c(=O)c21	/	/	/	10%	/
CCOc1ccc(C(=O)Nc2ccc(N3CCN(C)CC3)cc2)cc1[N+](=O)[O-]	-8%	3%	?	/	0%
COc1cc(OC)c(C(=O)Nc2cc(Cl)ccc2-n2cncn2)cc1OC	3%	/	5.9µM*	-22%	5.9µM*
O=C(NNC(=O)c1ccccc1[N+](=O)[O-])c1ccccc1[N+](=O)[O-]	-8%	1%	10%	0%	7.4µM*
Cc1n(C)c2cc(Cl)ccc2[n+]1Cc1ccccc1	-3%	/	2.9µM*	-5%	22%
Cn1c(=O)c(=O)n(C)c2cc(S(=O)(=O)CCC(=O)Nc3cccc(C(F)(F)F)c3)ccc21	-2%	20%	10%	1%	10µM*
CC1CCC2(CC1)NC(=O)N(CC(=O)Nc1cc(S(=O)(=O)N3CCCC3)ccc1Cl)C2=O (stereo not given)	26%	/	/	/	/
Cc1ccc(C2(c3ccccc3)NC(=O)N(CC(=O)NC3(C#N)CCCC3)C2=O)cc1C (stereo not given)	0%	/	13µM*	-11%	?
CN(Cc1ccccc1)S(=O)(=O)c1cc(Br)cc2c1N(C(=O)C1CC1)CC2	/	/	/	-4%	/
COc1ccc(-c2c(-c3ccc(OC)c(C)c3O)n[nH]c2C)cc1	78%	-28%	-12%	8%	12µM*
CSc1ccc(CN2CCCC(N3CCN(c4ccccc4)CC3)C2)cc1 (stereo not given)	9%	-8%	?	-8%	9.3µM*
